Compounds without any hit were thinned out: in the full panel of roughly 83,000, 20% have a hit.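 Values shown are percent growth following 48 h exposure of cells in 96-well plates to a single concentration of compound; below 10 was considered active.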 Values without a mark were called inactive. Active and inactive are the calls of the source.
How the values were obtained:
Experiment in all cases: NCI-60 one-dose screen, 48 h (100 = growth as untreated, 0 = no growth, -100 = all killed)
Conditions in all cases: 10 µM unless noted
HCT-15 colon = tested on: HCT-15 colon
HT29 colon = tested on: HT29 colon
SNB-75 CNS = tested on: SNB-75 CNS
SNB-19 CNS = tested on: SNB-19 CNS
U251 CNS = tested on: U251 CNS
PC-3 prostate = tested on: PC-3 prostate
SK-MEL-5 melanoma = tested on: SK-MEL-5 melanoma
UACC-62 melanoma = tested on: UACC-62 melanoma
LOX IMVI melanoma = tested on: LOX IMVI melanoma
SK-MEL-28 melanoma = tested on: SK-MEL-28 melanoma
SK-MEL-2 melanoma = tested on: SK-MEL-2 melanoma
EKVX NSCLC = tested on: EKVX NSCLC
SN12C renal = tested on: SN12C renal
UO-31 renal = tested on: UO-31 renal
TK-10 renal = tested on: TK-10 renal
ACHN renal = tested on: ACHN renal
CAKI-1 renal = tested on: CAKI-1 renal
A498 renal = tested on: A498 renal
CCRF-CEM leukemia = tested on: CCRF-CEM leukemia
MOLT-4 leukemia = tested on: MOLT-4 leukemia

Compound	growth (HCT-15 colon)	growth (HT29 colon)	growth (SNB-75 CNS)	growth (SNB-19 CNS)	growth (U251 CNS)	growth (PC-3 prostate)	growth (SK-MEL-5 melanoma)	growth (UACC-62 melanoma)	growth (LOX IMVI melanoma)	growth (SK-MEL-28 melanoma)	growth (SK-MEL-2 melanoma)	growth (EKVX NSCLC)	growth (SN12C renal)	growth (UO-31 renal)	growth (TK-10 renal)	growth (ACHN renal)	growth (CAKI-1 renal)	growth (A498 renal)	growth (CCRF-CEM leukemia)	growth (MOLT-4 leukemia)
COc1ccc(-c2nn3c(-c4cc(F)c(Cl)cc4Cl)nnc3s2)cc1	42%	5.17% (active)	7.7% (active)	40.6%	35.6%	42.8%	20.1%	44.4%	42.1%	36.7%	66.8%	75.4%	72.5%	49.7%	105%	66.7%	37.7%	65.9%	9.61% (active)	21.6%
C=C(C)[C@@H]1CC[C@]2(C)[C@H](CC(=O)N[C@H]3[C@@H]4C[C@](C)(C(=O)OC)CC[C@]4(C)CC[C@]32C)[C@@]1(C)CCC#N	68.6%	70.9%	96.5%	89%	79.9%	42.9%	49.7%	68.3%	96.9%	104%	95.3%	93.2%	79.4%	75.7%	104%	88%	79.2%	101%	75.1%	42.7%
Cc1nc2sc(C(=O)Nc3cccc4ccccc34)c(N)c2cc1C(=O)/C=C/c1ccccc1	-63.3% (active)	-47.9% (active)	8.27% (active)	-27.1% (active)	-67.3% (active)	-8.41% (active)	-17.8% (active)	7.54% (active)	-73.1% (active)	23.6%	27%	41.1%	-44.3% (active)	-82.6% (active)	4.36% (active)	5.45% (active)	-60.6% (active)	-5.08% (active)	5.51% (active)	18.4%
Cc1ccc(-c2nc([P+](c3ccccc3)(c3ccccc3)c3ccccc3)c(Nc3ccccc3)o2)cc1	1.96% (active)	-2.08% (active)	-31.6% (active)	2.16% (active)	-16.2% (active)	4.11% (active)	-87.4% (active)	-25.8% (active)	-8.29% (active)	-42.3% (active)	-58.8% (active)	-2.84% (active)	2.84% (active)	-23.5% (active)	8.06% (active)	-11.6% (active)	-27.8% (active)	-37.9% (active)	0.282% (active)	-9.22% (active)
Nn1c(-c2ccc(Cl)cc2)nc2c(-c3ccc(Cl)cc3)nc3ccc(Cl)cc3c2c1=O	58.2%	7.88% (active)	-51.4% (active)	28.2%	-63.5% (active)	36.6%	52.5%	30.3%	20.2%	-67.2% (active)	73.3%	6.86% (active)	-3.15% (active)	-24.9% (active)	0.823% (active)	4.66% (active)	14.7%	21.3%	-15.8% (active)	32.3%
O=C(NNc1ccccc1)C1CCCN1 (stereo not given)	40.5%	62.3%	90.7%	94.1%	82.3%	77%	89.1%	16.2%	8.66% (active)	69.2%	87.5%	69.4%	85.4%	33%	84.6%	20%	13.5%	103%	46.7%	44.3%
N=c1ccccn1CCO	87%	97.3%	113%	93.5%	109%	92.7%	104%	98.1%	104%	108%	104%	121%	98.1%	85.4%	109%	102%	106%	89.9%	102%	93.4%
Nc1n[nH]c2cccc(C#Cc3cccc(C(=O)Nc4ccc(CN5CCOCC5)c(C(F)(F)F)c4)c3)c12	22.5%	17.4%	52.9%	75.2%	40.3%	29.5%	17.5%	5.89% (active)	6.76% (active)	14.5%	23.3%	63.4%	54.8%	22.3%	76.2%	24.8%	73.4%	67.5%	20.7%	16.9%
N#C/C(=C\c1ccccc1Cl)c1cc2ccccc2[nH]1	81.4%	97.7%	83%	93.1%	85.8%	80.5%	85.9%	76.5%	92.4%	99%	114%	77.1%	92.4%	69.7%	130%	84.7%	73.1%	98.6%	-4.12% (active)	77.1%
CCN(CC)CC(=O)Nc1ccc2ncnc(Nc3ccc(Oc4cccc(F)c4)c(Cl)c3)c2c1	17.6%	14.4%	66.4%	72.2%	45.2%	44.7%	58.4%	86.9%	-42% (active)	81.3%	90.9%	42.8%	67.8%	22%	51.9%	41.6%	46.6%	44.2%	46.8%	41.8%
COc1ccc(-c2ccc(-c3ccc(C(=N)N)cn3)s2)cc1Cl	-72.5% (active)	-52.6% (active)	-98.4% (active)	-73.9% (active)	-62.2% (active)	-80.9% (active)	-48.4% (active)	-92.3% (active)	-84.5% (active)	-86.6% (active)	-54% (active)	-58.4% (active)	-81% (active)	-89.9% (active)	-73.1% (active)	-98.2% (active)	-98.4% (active)	99%	-36.1% (active)	-31.5% (active)
OCCN1CCN(c2cc(-c3cccc(OC(F)(F)F)c3)nc3ccc(N4CCCC4)cc23)CC1	10.9%	5.34% (active)	53.5%	74.1%	29.3%	25.9%	46.7%	59.6%	9.02% (active)	71.1%	93.3%	75.9%	59.5%	37.1%	69.3%	44.7%	40.5%	68.3%	40%	11.2%

— PubChem BioAssay (NCI)
